Experimental data as given in PubChem BioAssay AID1159580 (chemical genetic matrix, 2015).
Screen size: about 5,500 compounds; about 2,000 (36%) were called active. Not shown: some 18% with an inconclusive outcome. No stated cut-off is given here; in the data, active means normalized growth mostly below about 0.91 (no sharp cut-off); inconclusive means no clear call, values can overlap the other calls; inactive means mostly above about 0.92. This is one part of the list.

Assay: chemical genetic growth profiling, strain panel (AID 1159580);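 further: tested at 20 µM; growth read once vehicle control cultures reached saturation at 30 °C; 1 = growth at the plate median or of vehicle wells; lower values mean less growth of the strain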
Conditions: growth OD

Measured: normalized growth

CC(=O)OCC(CCn1cnc2cnc(N)nc21)COC(C)=O
inactive: S. cerevisiae deletion strains, locus YJR075W, strain HOC1, hits give low values 0.991 | S. cerevisiae deletion strains, locus YKL009W, strain mrt4, hits give low values 0.973 | S. cerevisiae deletion strains, locus YKL068W, hits give low values 0.977 | S. cerevisiae deletion strains, locus YKL085W, strain MDH1 (second series), hits give low values 0.971 | S. cerevisiae deletion strains, locus YKL085W, strain MDH1, hits give low values 0.971 | S. cerevisiae deletion strains, locus YKL160W, strain elf1, hits give low values 0.981 | S. cerevisiae deletion strains, locus YKL190W, strain CNB1, hits give low values 0.989 | S. cerevisiae deletion strains, locus YKR001C, strain vps1, hits give low values 0.986 | S. cerevisiae deletion strains, locus YKR026C, strain gcn3, hits give low values 0.991 | S. cerevisiae deletion strains, locus YKR091W, strain srl3, hits give low values 0.989 | S. cerevisiae deletion strains, locus YLL001W, strain dnm1, hits give low values 0.986 | S. cerevisiae deletion strains, locus YLL026W, hits give low values 0.987 | S. cerevisiae deletion strains, locus YLL041C, strain sdh2, hits give low values 0.99 | S. cerevisiae deletion strains, locus YLR027C, strain aat2, hits give low values 0.97 | S. cerevisiae deletion strains, locus YLR039C, strain RIC1, hits give low values 0.955 | S. cerevisiae deletion strains, locus YLR058C, strain SHM2, hits give low values 0.977 | S. cerevisiae deletion strains, locus YLR102C, strain apc9, hits give low values 0.963 | S. cerevisiae deletion strains, locus YLR113W, strain HOG1, hits give low values 0.966 | S. cerevisiae deletion strains, locus YLR221C, strain rsa3, hits give low values 1 | S. cerevisiae deletion strains, locus YLR258W, strain gsy2, hits give low values 0.992 | S. cerevisiae deletion strains, locus YLR262C, strain YPT6 (second series), hits give low values 0.985 | S. cerevisiae deletion strains, locus YLR262C, strain YPT6, hits give low values 0.96 | S. cerevisiae deletion strains, locus YLR268W, strain sec22, hits give low values 0.964 | S. cerevisiae deletion strains, locus YLR320W, strain mms22, hits give low values 1.01 | S. cerevisiae deletion strains, locus YLR330W, strain CHS5, hits give low values 0.986 | S. cerevisiae deletion strains, locus YLR342W, strain FKS1 (second series), hits give low values 1.03 | S. cerevisiae deletion strains, locus YLR342W, strain FKS1, hits give low values 0.989 | S. cerevisiae deletion strains, locus YLR357W, strain rsc2, hits give low values 0.969 | S. cerevisiae deletion strains, locus YLR370C, strain arc18, hits give low values 0.994 | S. cerevisiae deletion strains, locus YLR371W, strain rom2, hits give low values 0.955 | S. cerevisiae deletion strains, locus YLR384C, strain iki3, hits give low values 0.974 | S. cerevisiae deletion strains, locus YLR418C, strain cdc73, hits give low values 0.982 | S. cerevisiae deletion strains, locus YML016C, strain PPZ1, hits give low values 0.981 | S. cerevisiae deletion strains, locus YML032C, strain rad52, hits give low values 0.975 | S. cerevisiae deletion strains, locus YML120C, strain ndi1, hits give low values 0.989 | S. cerevisiae deletion strains, locus YML124C, strain tub3, hits give low values 0.973 | S. cerevisiae deletion strains, locus YMR058W, strain fet3, hits give low values 0.988 | S. cerevisiae deletion strains, locus YMR078C, strain ctf18, hits give low values 0.972 | S. cerevisiae deletion strains, locus YMR125W, strain sto1, hits give low values 0.986 | S. cerevisiae deletion strains, locus YMR129W, hits give low values 0.986 | S. cerevisiae deletion strains, locus YMR205C, strain PFK2, hits give low values 0.992 | S. cerevisiae deletion strains, locus YMR223W, strain ubp8, hits give low values 0.988 | S. cerevisiae deletion strains, locus YMR231W, strain pep5, hits give low values 0.986 | S. cerevisiae deletion strains, locus YMR263W, strain SAP30, hits give low values 0.993 | S. cerevisiae deletion strains, locus YMR307W, strain GAS1, hits give low values 0.957 | S. cerevisiae deletion strains, locus YNL067W, strain RPL9B, hits give low values 1 | S. cerevisiae deletion strains, locus YNL071W, strain lat1, hits give low values 0.995 | S. cerevisiae deletion strains, locus YNL128W, strain TEP1, hits give low values 0.992 | S. cerevisiae deletion strains, locus YNL153C, strain GIM3, hits give low values 0.996 | S. cerevisiae deletion strains, locus YNL183C, strain NPR1, hits give low values 0.959 | S. cerevisiae deletion strains, locus YNL209W, strain ssb2, hits give low values 0.994 | S. cerevisiae deletion strains, locus YNL233W, strain BNI4, hits give low values 0.99 | S. cerevisiae deletion strains, locus YNL248C, strain rpa49, hits give low values 0.991 | S. cerevisiae deletion strains, locus YNL250W, strain rad50, hits give low values 0.971 | S. cerevisiae deletion strains, locus YNL271C, strain bni1, hits give low values 0.956 | S. cerevisiae deletion strains, locus YNL298W, strain CLA4, hits give low values 0.946 | S. cerevisiae deletion strains, locus YNL307C, strain MCK1, hits give low values 0.99 | S. cerevisiae deletion strains, locus YNL322C, strain KRE1 (second series), hits give low values 0.995 | S. cerevisiae deletion strains, locus YNL322C, strain KRE1, hits give low values 0.99 | S. cerevisiae deletion strains, locus YNR049C, strain mso1, hits give low values 0.983 | S. cerevisiae deletion strains, locus YNR052C, strain pop2, hits give low values 0.967 | S. cerevisiae deletion strains, locus YOL006C, strain TOP1, hits give low values 0.955 | S. cerevisiae deletion strains, locus YOL012C, strain htz1 0.703 | S. cerevisiae deletion strains, locus YOL147C, strain pex11, hits give low values 0.969 | S. cerevisiae deletion strains, locus YOR001W, strain rrp6, hits give low values 0.974 | S. cerevisiae deletion strains, locus YOR061W, strain CKA2, hits give low values 0.966 | S. cerevisiae deletion strains, locus YOR069W, strain VPS5, hits give low values 0.982 | S. cerevisiae deletion strains, locus YOR070C, strain gyp1, hits give low values 0.996 | S. cerevisiae deletion strains, locus YOR080W, strain dia2, hits give low values 0.975 | S. cerevisiae deletion strains, locus YOR083W, strain WHI5, hits give low values 0.987 | S. cerevisiae deletion strains, locus YOR106W, strain vam3, hits give low values 0.982 | S. cerevisiae deletion strains, locus YOR136W, strain idh2, hits give low values 0.959 | S. cerevisiae deletion strains, locus YOR144C, strain elg1, hits give low values 0.958 | S. cerevisiae deletion strains, locus YOR184W, strain ser1, hits give low values 0.966 | S. cerevisiae deletion strains, locus YOR231W, strain MKK1, hits give low values 0.991 | S. cerevisiae deletion strains, locus YOR265W, strain rbl2, hits give low values 0.98 | S. cerevisiae deletion strains, locus YOR270C, strain vph1, hits give low values 1 | S. cerevisiae deletion strains, locus YOR290C, strain snf2, hits give low values 1.01 | S. cerevisiae deletion strains, locus YOR316C, strain cot1, hits give low values 0.958 | S. cerevisiae deletion strains, locus YPL051W, strain arl3, hits give low values 0.984 | S. cerevisiae deletion strains, locus YPL055C, strain LGE1, hits give low values 0.992 | S. cerevisiae deletion strains, locus YPL078C, strain atp4, hits give low values 0.976 | S. cerevisiae deletion strains, locus YPL106C, strain sse1, hits give low values 0.973 | S. cerevisiae deletion strains, locus YPL240C, strain hsp82, hits give low values 0.973 | S. cerevisiae deletion strains, locus YPL241C, strain CIN2, hits give low values 0.993 | S. cerevisiae deletion strains, locus YPL256C, strain CLN2, hits give low values 0.958 | S. cerevisiae deletion strains, locus YPR119W, strain clb2, hits give low values 0.974 | S. cerevisiae deletion strains, locus YPR141C, strain kar3, hits give low values 0.943 | S. cerevisiae deletion strains, locus YPR163C, strain tif3, hits give low values 0.966 | S. cerevisiae deletion strains, locus YPR167C, strain met16, hits give low values 0.962 | S. cerevisiae deletion strains, strain wtn01, hits give low values 0.965 | S. cerevisiae strains, strain wild type, hits give low values 0.994
